Source: the supplement of paper PMC11732987, “Enantioselective OTUD7B fragment discovery through chemoproteomics screening and high-throughput optimisation” (Communications Chemistry, 2025)

Experiments:
Assay in all cases: log2 ratio of Biotin-Ahx-Ub-VS probe labelling (fragment/DMSO); higher = less target engagement (more negative = stronger competition), active = hit call of the paper (q ≤ 0.05, log2 ratio ≤ -1)
Details in all cases: compound concentration: 200 uM; treatment time: 3 h
USP34 = USP34 (UniProt Q70CQ2)
How it was run: (§1)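 Labelled DUBs from HEK293T lysate were NeutrAvidin-enriched, digested with LysC and trypsin, and run by diaPASEF LC-MS/MS. Before that, each 495 µg sample in Tris/CHAPS/IGEPAL buffer with protease inhibitors was treated in triplicate with fragment at 200 µM or vehicle for 3 h, then with Biotin-Ahx-Ub-VS at 0.5 µM final for 1 h. Values are average log2 ratios of fragment over vehicle by unpaired t-test, based on global-median-normalised Spectronaut label-free quantities from proteins with ≥2 unique peptides.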

USP36 = biological target: T1, USP36 (UniProt Q9P275)
T1 sequence (whole entry): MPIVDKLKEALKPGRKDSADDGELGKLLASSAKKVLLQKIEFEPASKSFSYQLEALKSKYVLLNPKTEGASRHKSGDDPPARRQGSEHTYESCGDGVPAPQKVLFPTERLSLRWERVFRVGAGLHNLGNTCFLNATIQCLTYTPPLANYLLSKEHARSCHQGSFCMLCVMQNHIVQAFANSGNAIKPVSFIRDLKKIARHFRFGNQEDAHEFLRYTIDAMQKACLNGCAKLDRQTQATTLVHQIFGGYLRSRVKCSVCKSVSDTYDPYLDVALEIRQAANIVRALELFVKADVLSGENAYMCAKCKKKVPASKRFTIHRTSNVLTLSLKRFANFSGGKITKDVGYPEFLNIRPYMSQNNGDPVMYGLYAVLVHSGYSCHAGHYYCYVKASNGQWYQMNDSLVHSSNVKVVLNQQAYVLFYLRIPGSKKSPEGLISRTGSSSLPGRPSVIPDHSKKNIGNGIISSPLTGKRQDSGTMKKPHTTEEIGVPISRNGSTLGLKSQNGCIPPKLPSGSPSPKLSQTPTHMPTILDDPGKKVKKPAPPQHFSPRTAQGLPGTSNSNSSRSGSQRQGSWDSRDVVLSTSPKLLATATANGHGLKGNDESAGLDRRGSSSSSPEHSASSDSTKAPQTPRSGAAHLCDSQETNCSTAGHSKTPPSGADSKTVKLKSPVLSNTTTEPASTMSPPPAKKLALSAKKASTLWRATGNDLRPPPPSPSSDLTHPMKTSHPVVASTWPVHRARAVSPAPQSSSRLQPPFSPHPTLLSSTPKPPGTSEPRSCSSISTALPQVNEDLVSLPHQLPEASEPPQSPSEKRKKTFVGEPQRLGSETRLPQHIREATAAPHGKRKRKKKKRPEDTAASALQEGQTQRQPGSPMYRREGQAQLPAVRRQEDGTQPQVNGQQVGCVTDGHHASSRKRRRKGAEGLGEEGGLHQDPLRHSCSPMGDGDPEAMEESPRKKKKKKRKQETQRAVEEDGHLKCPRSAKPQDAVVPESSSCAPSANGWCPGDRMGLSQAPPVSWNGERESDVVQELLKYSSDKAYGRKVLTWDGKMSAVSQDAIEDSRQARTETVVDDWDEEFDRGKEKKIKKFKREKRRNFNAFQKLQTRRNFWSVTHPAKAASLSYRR
How it was run: as §1

USP38 = biological target: T2, USP38 (UniProt Q8NB14)
T2 sequence (whole entry): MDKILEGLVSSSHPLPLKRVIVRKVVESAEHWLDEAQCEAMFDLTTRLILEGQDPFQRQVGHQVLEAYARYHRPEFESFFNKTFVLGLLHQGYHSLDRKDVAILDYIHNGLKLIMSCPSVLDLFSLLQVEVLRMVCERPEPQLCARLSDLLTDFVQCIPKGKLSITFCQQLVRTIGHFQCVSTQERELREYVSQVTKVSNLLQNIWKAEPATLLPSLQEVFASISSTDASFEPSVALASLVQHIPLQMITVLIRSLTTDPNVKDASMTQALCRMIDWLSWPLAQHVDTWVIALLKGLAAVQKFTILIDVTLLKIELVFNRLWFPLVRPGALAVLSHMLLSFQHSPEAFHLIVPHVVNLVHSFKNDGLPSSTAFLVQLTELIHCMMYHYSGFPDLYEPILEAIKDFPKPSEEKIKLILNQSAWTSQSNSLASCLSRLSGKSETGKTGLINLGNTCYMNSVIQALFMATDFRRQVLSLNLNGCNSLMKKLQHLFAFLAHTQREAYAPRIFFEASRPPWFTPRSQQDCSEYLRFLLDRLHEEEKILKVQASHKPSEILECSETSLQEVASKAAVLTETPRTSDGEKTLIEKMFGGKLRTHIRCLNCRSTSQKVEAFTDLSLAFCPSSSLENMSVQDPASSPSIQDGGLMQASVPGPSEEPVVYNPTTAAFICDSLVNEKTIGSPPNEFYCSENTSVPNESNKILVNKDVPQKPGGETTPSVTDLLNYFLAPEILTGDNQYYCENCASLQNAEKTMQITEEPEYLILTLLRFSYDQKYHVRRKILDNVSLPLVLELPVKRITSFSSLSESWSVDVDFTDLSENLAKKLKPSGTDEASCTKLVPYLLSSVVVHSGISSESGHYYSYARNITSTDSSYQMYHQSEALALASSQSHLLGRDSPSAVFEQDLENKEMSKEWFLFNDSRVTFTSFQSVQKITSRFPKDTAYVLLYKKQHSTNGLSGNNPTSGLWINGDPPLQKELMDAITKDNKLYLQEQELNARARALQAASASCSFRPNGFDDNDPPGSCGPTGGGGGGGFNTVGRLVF
How it was run: as §1

USP39 = biological target: T3, USP39 (UniProt Q53GS9)
T3 sequence (whole entry): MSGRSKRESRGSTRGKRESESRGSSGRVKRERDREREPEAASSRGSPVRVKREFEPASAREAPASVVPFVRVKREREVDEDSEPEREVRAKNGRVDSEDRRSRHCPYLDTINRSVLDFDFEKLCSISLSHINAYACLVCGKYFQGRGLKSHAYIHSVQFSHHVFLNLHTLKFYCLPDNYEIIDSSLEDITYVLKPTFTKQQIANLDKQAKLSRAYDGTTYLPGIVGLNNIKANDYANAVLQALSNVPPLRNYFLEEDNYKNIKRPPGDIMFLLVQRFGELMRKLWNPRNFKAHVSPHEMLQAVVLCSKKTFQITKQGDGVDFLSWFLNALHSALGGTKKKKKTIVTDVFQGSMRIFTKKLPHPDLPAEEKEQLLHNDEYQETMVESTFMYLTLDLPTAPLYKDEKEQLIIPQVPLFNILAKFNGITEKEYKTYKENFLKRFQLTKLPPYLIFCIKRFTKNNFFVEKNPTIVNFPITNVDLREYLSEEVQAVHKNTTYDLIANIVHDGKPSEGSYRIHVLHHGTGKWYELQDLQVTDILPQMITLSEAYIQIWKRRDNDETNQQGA
How it was run: as §1

USP4 = biological target: T4, USP4 (UniProt Q13107)
T4 sequence (whole entry): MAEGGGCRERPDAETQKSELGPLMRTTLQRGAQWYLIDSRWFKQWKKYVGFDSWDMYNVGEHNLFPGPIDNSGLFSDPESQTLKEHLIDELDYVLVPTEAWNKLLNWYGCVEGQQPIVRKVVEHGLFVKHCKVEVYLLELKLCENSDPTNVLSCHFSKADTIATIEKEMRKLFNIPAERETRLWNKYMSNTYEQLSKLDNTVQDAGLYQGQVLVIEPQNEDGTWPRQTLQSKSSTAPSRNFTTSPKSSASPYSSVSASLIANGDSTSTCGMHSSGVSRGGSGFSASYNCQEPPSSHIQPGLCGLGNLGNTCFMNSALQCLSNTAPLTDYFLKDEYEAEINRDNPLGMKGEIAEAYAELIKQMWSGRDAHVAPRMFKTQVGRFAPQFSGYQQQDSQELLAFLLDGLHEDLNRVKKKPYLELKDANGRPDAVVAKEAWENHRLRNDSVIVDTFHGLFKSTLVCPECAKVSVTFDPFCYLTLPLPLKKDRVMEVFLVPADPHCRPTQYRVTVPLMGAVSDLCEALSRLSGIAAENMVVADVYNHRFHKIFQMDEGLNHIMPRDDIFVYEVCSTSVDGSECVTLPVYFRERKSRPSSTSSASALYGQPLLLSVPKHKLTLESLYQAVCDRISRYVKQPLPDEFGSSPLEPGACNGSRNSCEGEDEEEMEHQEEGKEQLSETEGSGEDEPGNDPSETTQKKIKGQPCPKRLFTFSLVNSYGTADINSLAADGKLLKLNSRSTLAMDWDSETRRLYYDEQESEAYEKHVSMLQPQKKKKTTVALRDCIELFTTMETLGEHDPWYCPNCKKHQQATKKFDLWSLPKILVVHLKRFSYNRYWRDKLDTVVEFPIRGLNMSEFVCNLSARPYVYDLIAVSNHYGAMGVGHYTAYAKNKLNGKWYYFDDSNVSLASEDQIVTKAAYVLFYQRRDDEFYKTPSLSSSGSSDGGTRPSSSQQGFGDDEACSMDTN
How it was run: as §1

Measured: log2 ratio of Biotin-Ahx-Ub-VS probe labelling

USP34, sequence (Q70CQ2 whole entry, the tested form may be a part): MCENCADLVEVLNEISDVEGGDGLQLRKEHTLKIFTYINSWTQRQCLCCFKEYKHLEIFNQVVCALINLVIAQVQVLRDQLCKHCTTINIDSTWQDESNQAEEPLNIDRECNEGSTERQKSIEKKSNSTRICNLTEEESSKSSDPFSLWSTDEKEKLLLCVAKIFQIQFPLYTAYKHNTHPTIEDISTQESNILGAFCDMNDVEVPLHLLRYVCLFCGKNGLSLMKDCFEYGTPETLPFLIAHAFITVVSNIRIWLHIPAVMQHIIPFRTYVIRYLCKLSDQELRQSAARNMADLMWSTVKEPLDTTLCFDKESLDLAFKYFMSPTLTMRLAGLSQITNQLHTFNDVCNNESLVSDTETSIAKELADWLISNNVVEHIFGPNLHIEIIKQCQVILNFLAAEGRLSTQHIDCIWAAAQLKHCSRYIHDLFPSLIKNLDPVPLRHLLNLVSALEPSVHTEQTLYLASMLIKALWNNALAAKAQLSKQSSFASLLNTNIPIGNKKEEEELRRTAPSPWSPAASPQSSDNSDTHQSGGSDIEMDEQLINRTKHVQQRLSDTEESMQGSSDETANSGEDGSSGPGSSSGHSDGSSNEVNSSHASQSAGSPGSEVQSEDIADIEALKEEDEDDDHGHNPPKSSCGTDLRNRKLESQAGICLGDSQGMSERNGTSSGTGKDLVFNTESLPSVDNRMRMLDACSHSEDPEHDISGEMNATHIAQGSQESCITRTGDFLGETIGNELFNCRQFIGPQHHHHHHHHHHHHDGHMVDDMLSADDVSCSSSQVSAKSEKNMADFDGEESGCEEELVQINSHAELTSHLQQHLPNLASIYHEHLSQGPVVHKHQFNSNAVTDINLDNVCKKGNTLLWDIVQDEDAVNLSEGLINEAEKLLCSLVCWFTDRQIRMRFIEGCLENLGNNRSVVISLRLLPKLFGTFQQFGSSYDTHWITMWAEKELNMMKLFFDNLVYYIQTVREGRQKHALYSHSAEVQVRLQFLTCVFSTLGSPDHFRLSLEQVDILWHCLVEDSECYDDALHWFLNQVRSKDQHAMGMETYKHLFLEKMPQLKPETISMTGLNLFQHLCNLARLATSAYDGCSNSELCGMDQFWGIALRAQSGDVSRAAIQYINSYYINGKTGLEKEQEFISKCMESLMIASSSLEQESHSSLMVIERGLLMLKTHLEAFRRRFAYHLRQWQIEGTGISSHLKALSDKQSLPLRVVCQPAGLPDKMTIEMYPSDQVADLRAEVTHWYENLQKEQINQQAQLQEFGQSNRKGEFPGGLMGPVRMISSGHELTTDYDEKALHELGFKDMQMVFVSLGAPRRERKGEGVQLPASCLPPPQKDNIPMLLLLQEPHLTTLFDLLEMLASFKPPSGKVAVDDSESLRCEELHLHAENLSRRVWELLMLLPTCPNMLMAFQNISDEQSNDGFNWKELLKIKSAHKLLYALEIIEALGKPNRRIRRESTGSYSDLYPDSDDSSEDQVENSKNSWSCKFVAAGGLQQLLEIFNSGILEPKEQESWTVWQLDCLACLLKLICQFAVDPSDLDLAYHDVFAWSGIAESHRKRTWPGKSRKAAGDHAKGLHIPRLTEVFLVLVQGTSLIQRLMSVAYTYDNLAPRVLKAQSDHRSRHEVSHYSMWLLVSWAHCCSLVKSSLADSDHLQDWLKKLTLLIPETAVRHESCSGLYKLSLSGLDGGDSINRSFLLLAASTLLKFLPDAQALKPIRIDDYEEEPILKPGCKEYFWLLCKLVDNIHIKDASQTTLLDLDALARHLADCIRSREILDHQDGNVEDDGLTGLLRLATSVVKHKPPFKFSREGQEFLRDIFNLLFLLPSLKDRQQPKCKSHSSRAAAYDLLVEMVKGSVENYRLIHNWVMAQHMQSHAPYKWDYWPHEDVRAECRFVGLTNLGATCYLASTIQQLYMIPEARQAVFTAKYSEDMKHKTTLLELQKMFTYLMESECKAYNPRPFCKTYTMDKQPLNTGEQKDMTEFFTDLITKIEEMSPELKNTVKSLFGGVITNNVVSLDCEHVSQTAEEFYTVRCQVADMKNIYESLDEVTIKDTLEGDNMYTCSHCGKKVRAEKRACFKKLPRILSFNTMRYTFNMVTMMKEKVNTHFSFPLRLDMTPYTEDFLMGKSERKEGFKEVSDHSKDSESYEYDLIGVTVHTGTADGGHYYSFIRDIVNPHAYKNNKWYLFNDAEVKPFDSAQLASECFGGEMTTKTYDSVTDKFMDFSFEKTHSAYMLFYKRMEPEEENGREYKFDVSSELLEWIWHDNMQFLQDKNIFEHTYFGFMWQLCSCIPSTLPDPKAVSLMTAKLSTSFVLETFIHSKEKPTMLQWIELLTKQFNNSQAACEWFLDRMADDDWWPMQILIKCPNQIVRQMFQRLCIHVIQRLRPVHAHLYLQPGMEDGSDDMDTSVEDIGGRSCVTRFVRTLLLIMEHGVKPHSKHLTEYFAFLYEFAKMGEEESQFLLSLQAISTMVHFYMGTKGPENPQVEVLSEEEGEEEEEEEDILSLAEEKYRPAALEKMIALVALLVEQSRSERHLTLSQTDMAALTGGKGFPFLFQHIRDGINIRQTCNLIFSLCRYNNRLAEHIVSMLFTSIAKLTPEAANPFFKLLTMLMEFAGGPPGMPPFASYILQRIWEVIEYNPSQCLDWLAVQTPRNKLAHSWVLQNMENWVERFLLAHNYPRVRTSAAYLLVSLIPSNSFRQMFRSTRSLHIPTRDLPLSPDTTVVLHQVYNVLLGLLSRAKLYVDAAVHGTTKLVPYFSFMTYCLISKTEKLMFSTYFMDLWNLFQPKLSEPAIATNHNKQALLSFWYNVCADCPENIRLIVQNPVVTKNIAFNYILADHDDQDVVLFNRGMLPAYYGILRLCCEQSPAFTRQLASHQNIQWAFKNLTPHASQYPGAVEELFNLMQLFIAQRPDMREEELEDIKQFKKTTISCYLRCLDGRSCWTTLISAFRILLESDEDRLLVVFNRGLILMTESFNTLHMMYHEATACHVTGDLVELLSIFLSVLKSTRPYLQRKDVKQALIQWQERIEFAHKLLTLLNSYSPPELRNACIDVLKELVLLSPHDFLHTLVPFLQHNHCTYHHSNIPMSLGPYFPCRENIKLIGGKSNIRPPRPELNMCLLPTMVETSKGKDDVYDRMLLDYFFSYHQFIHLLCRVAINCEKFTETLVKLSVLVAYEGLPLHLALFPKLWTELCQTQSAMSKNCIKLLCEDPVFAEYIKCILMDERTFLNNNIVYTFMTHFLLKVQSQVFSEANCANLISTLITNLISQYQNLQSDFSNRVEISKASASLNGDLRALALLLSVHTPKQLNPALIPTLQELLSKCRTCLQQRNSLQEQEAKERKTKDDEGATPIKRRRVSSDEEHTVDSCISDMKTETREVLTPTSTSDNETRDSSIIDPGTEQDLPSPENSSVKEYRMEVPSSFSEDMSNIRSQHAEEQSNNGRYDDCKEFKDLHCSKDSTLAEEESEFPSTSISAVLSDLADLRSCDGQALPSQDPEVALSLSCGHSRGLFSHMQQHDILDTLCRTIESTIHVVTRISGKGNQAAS

O=C(CCl)NC1CCC(C(F)(F)F)CC1 (stereo not given)
inactive: USP34 -0.186 | USP36 -0.0199 | USP38 0.115 | USP39 0.207 | USP4 -0.24
